Data on 39 molecules can be found in PubChem BioAssay (NCATS).

Unmarked numbers belong to inactive results. Activity calls are given as the source filed them. Calls come from the whole dose curve; as a rule, active = well fitted curve in the direction sought with a large enough effect; inconclusive = small, poorly fitted or top-dose-only effect, or another doubt; inactive = no such curve, though single readings can be large; an effect the other way counts as inactive or inconclusive.

The target of the first test is Alpha-galactosidase (Coffea arabica) (UniProt Q42656). The experiment in a line: Counterscreen for Glucocerebrosidase Inhibitors: qHTS Assay for Coffee Bean alpha-Galactosidase at pH 4.5 (AID 957).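 Note: plate controls were enzyme alone for no effect and no enzyme for full effect.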 The settings on record: purified coffee bean alpha-galactosidase, fluorogenic substrate; series mostly up to 76.9 µM; activity change, negative = inhibition: at the top concentration. The method, boiled down: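 Green coffee bean enzyme (2 nM final) was incubated with compounds (0.7 nM to 77 uM) and 4-methylumbelliferyl alpha-D-galactopyranoside (80 uM final) in 50 mM citric acid, 0.005% Tween-20, pH 4.5, 20 min at room temperature; AC50 from Hill fits.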
Chain of Alpha-galactosidase (Coffea arabica) (Q42656 whole entry, looked up): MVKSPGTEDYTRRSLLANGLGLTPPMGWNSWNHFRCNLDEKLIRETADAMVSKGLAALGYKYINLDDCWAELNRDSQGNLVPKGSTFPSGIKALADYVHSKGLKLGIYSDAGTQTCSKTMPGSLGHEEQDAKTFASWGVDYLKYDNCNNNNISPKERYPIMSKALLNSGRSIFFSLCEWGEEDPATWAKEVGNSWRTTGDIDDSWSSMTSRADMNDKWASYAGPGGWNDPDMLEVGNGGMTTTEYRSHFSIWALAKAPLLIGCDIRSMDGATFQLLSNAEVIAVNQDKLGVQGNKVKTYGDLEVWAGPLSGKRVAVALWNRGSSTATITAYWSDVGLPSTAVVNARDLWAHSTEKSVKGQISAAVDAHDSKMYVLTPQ
(In general: Counterscreens check selectivity or assay interference.)
As to `Nc1nc(Cl)nc2c1ncn2[C@@H]1O[C@@H](COP(=O)(O)OP(=O)(O)OP(=O)(O)O)[C@@H](O)[C@H]1O`, the “activity change, negative = inhibition” value is -2.81%.
For `NC(=O)C1=CN([C@@H]2O[C@@H](COP(=O)(O)OP(=O)(O)OC[C@@H]3O[C@H](n4cnc5c(N)ncnc54)[C@@H](OP(=O)(O)O)[C@@H]3O)[C@H](O)[C@@H]2O)C=CC1`, the “activity change, negative = inhibition” value was -4.76%.
As to `CC(C)(Oc1ccc([C@@H]2CC2(Cl)Cl)cc1)C(=O)O`, the “activity change, negative = inhibition” value is -2.9%.
The same measure, in the same setting: with `O=C(O)/C=C\c1cnc[nH]1` the figure was -0.117%; with `C[C@@H]1CCN=C(N)S1`, -1.24%.
As to `C#C[C@]1(O)CC[C@H]2[C@H]3CCC4=Cc5oncc5C[C@]4(C)[C@@H]3CC[C@]21C`, the “activity change, negative = inhibition” value was -4.77%.
The same measure, in the same setting: the figure for `COC(=O)[C@](C)(N)Cc1ccc(O)cc1` is 2.12%; for `COc1cccc2c1[C@@H]1CN(CCCCn3c(=O)[nH]c4c(sc5ncc(-c6ccccc6)nc54)c3=O)C[C@H]1CO2` it is -4.55%; for `CN1CCN([C@@H]2Cc3ccccc3Sc3ccc(Cl)cc32)CC1` it is -7.21%.
In the case of `CCCCCCCCCCCCCCCCCC(=O)O[C@H](CC(=O)O)C[N+](C)(C)C`, the “activity change, negative = inhibition” value was 0.414%.
The same measure, in the same setting: with `NC[C@H](O)C1CCCCCCC1` the figure was -1.27%; with `O=C(O)CCCC[C@H]1CCSS1`, -2.6%.

Another test has the same target. In words: Counterscreen for Glucocerebrosidase Inhibitors: qHTS Assay for Coffee Bean alpha-Galactosidase at pH 5.9 (AID 998).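 Note: plate controls were uninhibited enzyme for no effect and no-enzyme basal signal for full effect.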 The settings on record: coffee bean alpha-galactosidase enzyme assay; series mostly up to 76.9 µM; activity, negative = inhibition: at the top concentration. The method, boiled down:
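Compounds were titrated from 0.7 nM to 77 uM against green coffee bean alpha-galactosidase (2 nM) using 80 uM fluorogenic 4-methylumbelliferyl substrate. After 20 min at room temperature, reactions were stopped at pH 10 and read by fluorescence.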
Turning to `C=CCc1ccccc1OC[C@H](O)CNC(C)C`, the “activity, negative = inhibition” value is 0.161%.
`CCCCC/C=C\C[C@H](O)/C=C\c1cccc(C[C@H](O)CCCCO)n1`: the “activity, negative = inhibition” value was 3.85%.
Same read-out and setting: with `Nc1nc(Cl)nc2c1ncn2[C@@H]1O[C@@H](COP(=O)(O)OP(=O)(O)OP(=O)(O)O)[C@@H](O)[C@H]1O` the figure was 0.545%.
For the molecule `CN(C)CC[C@H](c1ccc(Br)cc1)c1ccccn1`, the molecule was classed as inactive.
In the case of `O=C1O/C(=C\Br)CC[C@@H]1c1cccc2ccccc12`, the “activity, negative = inhibition” value is 5.4%.
On to `NC(=O)C1=CN([C@@H]2O[C@@H](COP(=O)(O)OP(=O)(O)OC[C@@H]3O[C@H](n4cnc5c(N)ncnc54)[C@@H](OP(=O)(O)O)[C@@H]3O)[C@H](O)[C@@H]2O)C=CC1`, for which the “activity, negative = inhibition” value is 1.78%.
In the case of `CC(C)(Oc1ccc([C@@H]2CC2(Cl)Cl)cc1)C(=O)O`, the “activity, negative = inhibition” value is 4.64%.
On the same count and under the same terms, the figure for `COc1cc([C@H](O)CO)ccc1O` is 1.71%; for `O=C(O)/C=C\c1cnc[nH]1` it is 1.5%.
The same measure, in the same setting: with `C[C@@H](CN1CCC(Cc2ccccc2)CC1)[C@H](O)c1ccc(O)cc1` the figure was -2.88%; with `CC(=O)O[C@]1(C(C)=O)CC[C@@H]2[C@@H]3C=C(Cl)C4=CC(=O)[C@H]5C[C@@H]5[C@]4(C)[C@H]3CC[C@]21C`, -4.55%.
Turning to `COc1c2c(nc3ccccc13)O[C@@H]([C@@](C)(O)CO)C2`, the “activity, negative = inhibition” value is -3.42%.
Turning to `O[C@H](CN1CCN(c2cccc(Cl)c2)CC1)C(c1ccccc1)c1ccccc1`, the “activity, negative = inhibition” value is -10.7%.
On the same count and under the same terms, the figure for `C[C@@H]1CCN=C(N)S1` is -3.33%.
Take `C#C[C@]1(O)CC[C@H]2[C@H]3CCC4=Cc5oncc5C[C@]4(C)[C@@H]3CC[C@]21C`: the “activity, negative = inhibition” value is -4.25%.
The same measure, in the same setting: with `C#C[C@H](N)CCC(=O)O` the figure was 1.96%; with `CN1CCN2c3ccccc3Cc3ccccc3[C@@H]2C1`, -1.29%; with `COC(=O)[C@](C)(N)Cc1ccc(O)cc1`, -2.61%.
`CCCCCCCCCCCCC/C=C\[C@@H](O)[C@@H](N)CO`: the “activity, negative = inhibition” value was -6.54%.
`C#CCN1C(C)=C(C(=O)OC)[C@@H](c2cccc([N+](=O)[O-])c2)C(C(=O)OCC)=C1C`: the “activity, negative = inhibition” value was -6.32%.
Same read-out and setting: with `COc1cccc2c1[C@@H]1CN(CCCCn3c(=O)[nH]c4c(sc5ncc(-c6ccccc6)nc54)c3=O)C[C@H]1CO2` the figure was -5.27%.
Consider `CC(C)COC[C@H](CN(Cc1ccccc1)c1ccccc1)N1CCCC1`, for which the “activity, negative = inhibition” value is -3.81%.
Same read-out and setting: with `C[C@@H]1C(=O)N(C)C(=O)c2nc[nH]c21` the figure was -0.52%; with `Cc1ccccc1[C@@H](OCCN(C)C)c1ccccc1`, -1.35%.
Regarding `Oc1ccc([C@@H]2CNCc3sccc32)cc1O`, the “activity, negative = inhibition” value is -0.494%.
Turning to `COC(=O)[C@H]1[C@H]2C[C@H]3c4[nH]c5ccccc5c4CCN3C[C@@H]2CC[C@@H]1O`, the result was inactive.
Regarding `CN1CCN([C@@H]2Cc3ccccc3Sc3ccc(Cl)cc32)CC1`, the “activity, negative = inhibition” value was -3.82%.
In the case of `CCCCCCCCCCCCCCCCCC(=O)O[C@H](CC(=O)O)C[N+](C)(C)C`, the “activity, negative = inhibition” value was -1.27%.
Still for that read-out and setting: with `CC(=O)[C@@]1(O)Cc2c(O)c3c(c(O)c2[C@H](O[C@H]2C[C@H](N)[C@H](O)[C@H](C)O2)C1)C(=O)c1ccccc1C3=O` the figure was -0.566%; with `Nc1nc2c(nc(Br)n2[C@@H]2O[C@H]3COP(=O)(O)O[C@@H]3[C@H]2O)c(=O)[nH]1`, 1.21%; with `NC[C@H](O)C1CCCCCCC1`, -0.8%.
Same read-out and setting: the figure for `O=C(O)CCCC[C@H]1CCSS1` is -2.03%.
`CCCN[C@@H](C)C(=O)Nc1ccccc1C`: the “activity, negative = inhibition” value is 0.149%.
With `CCCCCCCCCCCCCCCC(=O)NC[C@@H](COP(=O)([O-])OCC[N+](C)(C)C)OCC`, the “activity, negative = inhibition” value is -2%.
On the same count and under the same terms, the figure for `CC(=O)N[C@@H](C(=O)O)C(C)(C)SN=O` is -1.07%; for `CN1CCc2cc(O)c(O)cc2[C@H](c2ccccc2)C1` it is 0.711%; for `COc1cc2nc(N3CCN(C(=O)OCc4ccccc4)[C@H](C(=O)NC(C)(C)C)C3)nc(N)c2cc1OC` it is 3.29%.
Still for that read-out and setting: the figure for `CN1CC[C@@]2(CCN3CCc4c(oc5ccccc45)[C@@H]3C2)N(C)C1=O` is 0.263%; for `CNCC[C@H](Oc1ccccc1OC)c1ccccc1` it is -0.76%.
